Compound activity as filed in PubChem BioAssay.
VLA-4 agonist: allosterically activates the human VLA-4 integrin. 24,000 tested, under 10 active. activation, % at 10 µM (by protocol). P13612. Jurkat cells, LDV-FITC binding, flow cytometry;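 active means fluorescent ligand binding to cells raised by more than 40% of the manganese-induced maximum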
FPRL1 ligand: binds the human formylpeptide receptor-like-1 FPRL1 | P25090 | FPRL1-expressing cells, fluorescent ligand binding inhibition, flow cytometry | inhibition, % (concentration not given with the values) | actives 0.3% (n = 24,000)
Jurkat autofluor: compound fluoresces in Jurkat cells, VLA-4 screen interference | fluorescence ratio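 (tested at 10 µM compound in the well)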 | compound autofluorescence, flow cytometry; active compounds read high; 1 = vehicle-only cell background | actives 0.61% (n = 24,000);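 active means fluorescence ratio above 2.44, which is 1 plus 3 SD of all ratios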;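 further: green fluorescence of cells measured with 488 nm excitation and 530 nm emission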
FPR ligand: ligands of human FPR, also counter-screen for FPRL1 ligands; P21462; FPR-expressing cells, fluorescent ligand binding, flow cytometry; inhibition, % (concentration not given with the values); actives 0.74% (n = 24,000); AID 440
VLA-4 antagonist: blocks LDV-FITC ligand binding to Mn2+-activated human VLA-4 integrin. AID 529. actives 0.2% (n = 24,000). Jurkat cells, LDV-FITC binding with Mn2+, flow cytometry; 100% = Mn2+-driven binding gain fully reversed. inhibition, % at 10 µM (by protocol);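 active means inhibition above 50%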
Large screens that a line does not name were inactive. An excerpt weighted towards active compounds, which were near 1.8% of everything screened. Unless noted, no stated cut-off is given here; in the data, active means inhibition above about 30%; inconclusive means no clear call, values can overlap the other calls; inactive means below that.

CC1=C(C(=O)OC(C)C)[C@]2(C(=O)N(CC(N)=O)c3ccccc32)C(C#N)=C(N)O1	FPRL1 ligand 50
CCCCn1c(O)c(C(CC)=Nc2cccc(C(=O)O)c2)c(=O)[nH]c1=O	none
